Hits are enriched below; roughly 3.6% of the tested compounds scored in any of these assays.
FUS suppressor – qHTS for Suppressors of FUS Proteinopathy: Primary screen using FUS-linked yeast assay; S. cerevisiae FUS-expressing, growth rescue, OD600, 24 h; Potency, µM (doses to about 76.6 µM), hits mostly activators; 0.24% of 390,000 active; AID 1347120, 2019; note: nearly all actives have a fitted effect of over 55% in size
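S. cerevisiae expressing FUS from galactose induction served as the toxicity model. Growth after 24hr at 30C, read as absorbance at 600 nm, indicates suppression of toxicity; compounds dosed at several concentrations.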
Abeta rescue – qHTS for compounds that reverse cellular toxicity of Amyloid beta (A-beta) peptide in yeast: Primary Screen; yeast expressing A-beta42, growth rescue, OD600, 48 h; response scale: 0% DMSO, 100% iron-clioquinol control; AID 1347071, 2019; 0.063% of 410,000 active; Potency, µM (highest dose often 46.1 µM), most hits filed as activators; note: nearly all actives have a fitted effect of over 55% in size
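Yeast growth medium received pinned compounds, then yeast cells expressing toxic A-beta were added; plates incubated at 30 C for 48 hr. Growth read as absorbance at 600 nm, normalized to DMSO and equimolar FeCl3 plus clioquinol controls.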
ClpP mod – qHTS Assay for Activators of ClpP | ATP-dependent Clp protease proteolytic subunit (Bacillus subtilis (strain 168)), P80244 | purified B. subtilis ClpP, FRET peptide cleavage, 20 min | Potency, µM (doses to about 57.5 µM) | 1.9% of 340,000 active | AID 651965, 2013; active = well fitted falling curve with a large enough effect; inconclusive = small, poorly fitted or top-dose-only effect; inactive = no such curve, though single readings can be large or run the other way; note: the source files actives as falling curves though it sought activators and does not explain the sign; nearly all actives have a fitted effect of over 65% in size
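ClpP 10 microg/mL final, pH 8 Tris/KCl buffer with BSA, glycerol, Tween-20; compound pinned in; FRET-FV substrate; RT 20 min; Ex320/Em430; ΔFRET vs ADEP 5.8 microM, DMSO, no enzyme.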
TDP43 rescue – qHTS of TDP-43 Inhibitors; Potency, µM (highest dose often 46.1 µM), actives largely listed as activators; 1.8% of 410,000 active; TDP-43 expressing yeast growth rescue, BacTiter-Glo, 24 h; note: nearly all actives have a fitted effect of over 50% in size
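Yeast cells expressing TDP-43 under galactose induction are exposed to compounds for 24 hr at 30 deg C. BacTiter-Glo luminescence measures growth, so protective compounds score as activators.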
MmCpn inh – Inhibitors of TCP-1 ring complex (TRiC) of Methanococcus maripaludis (MmCpn): qHTS. purified Mm-Cpn ATPase, ADP Transcreener TR-FRET. Chaperonin Mm-Cpn (Methanococcus maripaludis). 0.031% of 330,000 active. Potency, µM (top dose mostly 76.9 µM), hits mostly inhibitors; note: nearly all actives have a fitted effect of over 80% in size
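TR-FRET (320 nm excitation; 590 and 665 nm emission) reports ADP made from 10 uM ATP by 25 nM enzyme; compounds were preincubated 10 min, reaction run 30 min, both at 37°C.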
aSyn yeast inh – qHTS of alpha-syn Inhibitors; Yeast expressing alpha-synuclein, growth rescue, BacTiter-Glo, 24 h; AID 652106, 2013; Potency, µM (doses to about 46.1 µM), most hits filed as activators; 0.14% of 370,000 active; note: nearly all actives have a fitted effect of over 65% in size
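Rescue of yeast growth: cells expressing toxic alpha-synuclein, induced in galactose at OD600 0.02, incubated with compound 24 h at 30 C. ATP luminescence quantified growth; inhibitors of toxicity appear as activators.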
Of the large screens only hits and unclear results are named; the others gave an inactive call; ! = a repeat was not active. Unless noted, calls come from the whole dose curve; as a rule, active = well fitted curve in the direction sought with a large enough effect; inconclusive = small, poorly fitted or top-dose-only effect, or another doubt; inactive = no such curve, though single readings can be large; an effect the other way counts as inactive or inconclusive.

CNC(=S)N/N=C/c1cc(C)ccc1C	Abeta rescue inconclusive
Cc1ccc(CN=c2c([N+](=O)[O-])nn(-c3cccc(C)c3)n2O)cc1	TDP43 rescue 16µM
Cn1c(SCc2ccc(Br)cc2)nnc1-c1cccs1	TDP43 rescue 14.1µM
O=C(NCc1ccccc1Cl)c1cc2ccccc2o1	TDP43 rescue 11µM (no result: MmCpn inh, aSyn yeast inh)
COc1cccc(C2c3c(oc4cc(C)cc(C)c4c3=O)C(=O)N2CCc2ccc(OC)c(OC)c2)c1 (stereo not drawn)	none (no result: MmCpn inh, aSyn yeast inh)
COc1cccc(C(=O)Nc2cccc(-c3cn4ccsc4n3)c2)c1OC	TDP43 rescue 13µM (no result: MmCpn inh, aSyn yeast inh)
COc1ccc(NC(=O)c2oc3ccc(S(=O)(=O)N(C)C4CCCCC4)cc3c2C)cc1Cl	ClpP mod 28µM (no result: MmCpn inh, aSyn yeast inh)
Cc1ccc(C)c(N2CCN(C(=O)c3cnn(-c4ccccc4Cl)c3C3CCN(C(=O)OC(C)(C)C)CC3)CC2)c1	none (no result: MmCpn inh, aSyn yeast inh)
COC(=O)c1ccc(Cn2c(SCC(=O)NCc3ccccc3)nc3ccccc32)cc1	FUS suppressor inconclusive, TDP43 rescue 35µM (no result: MmCpn inh, aSyn yeast inh)
CC1(C)c2ssc(=S)c2-c2ccccc2N1C(=O)CSC1=NCCS1	TDP43 rescue 35µM
O=C(CSC1=NCCS1)Nc1ccc(S(=O)(=O)N2CCCCCC2)cc1	none
C[C@@H]1CC2[C@@H]3CC[C@H]4CC(=O)CC[C@]4(C)C3=CC[C@]2(C)[C@@]1(O)C(=O)CO (stereo partly drawn)	TDP43 rescue 10µM
Nc1nc2ccccc2cc1C(=O)NCCCCc1ccccc1	Abeta rescue inconclusive, TDP43 rescue 28µM (no result: MmCpn inh)
CC(=O)Nc1ccc(NC(=O)CSc2nc3ccccc3nc2N2CCCCC2)cc1	none
Nc1[nH]c(=O)[nH]c(=O)c1N=Cc1ccccc1	ClpP mod 28.2µM, aSyn yeast inh inconclusive (no result: FUS suppressor, MmCpn inh)
CC(NC(=O)COC(=O)c1cn(-c2ccccc2)nc1-c1cccs1)c1ccccc1 (stereo not drawn)	ClpP mod inconclusive, MmCpn inh 50µM
CN(C)c1ccc(/C=C2\Cc3ccccc3C2=O)cc1	none (no result: FUS suppressor, Abeta rescue, TDP43 rescue, MmCpn inh)
C#CCOCCOCCOCCNc1nc(N2CCN(C(=O)CCCCCCCCCCNC(=O)[C@@H](CCSC)n3cc(CCO)nn3)CC2)nc(N2CCN(C(=O)CCCCCCCCCCNC(=O)[C@H](CCSC)n3cc(CCO)nn3)CC2)n1	FUS suppressor inconclusive
Cn1c(SCc2c(Cl)cccc2Cl)nnc1-c1cccs1	TDP43 rescue 17.8µM
COc1cccc(C(=O)Nc2nc(-c3ccc(S(=O)(=O)N4CCOCC4)cc3)cs2)c1	ClpP mod inconclusive
O=C(COC(=O)C12CC3CC(CC(O)(C3)C1)C2)Nc1ccc(OC(F)F)cc1	none
COc1ccc(-c2c(NC(=O)c3ccco3)oc3c(C)cccc3c2=O)cc1	TDP43 rescue 14µM
Cc1cc(NC(=O)c2cccnc2)ccc1Br	TDP43 rescue 11µM
Cc1ccc(OCC(=O)Nc2ccc(O)c(-c3nc4cc(C)c(C)cc4o3)c2)cc1	none (no result: FUS suppressor, Abeta rescue, TDP43 rescue, MmCpn inh)
Cc1ccc(NC(=O)Cc2ccc(-c3ccccc3)cc2)nc1	Abeta rescue inconclusive, TDP43 rescue 7.08µM
Cc1ccc(NC(=O)Cn2c(=O)n(CCCCC(=O)NCc3ccc4c(c3)OCO4)c(=O)c3ccccc32)cc1	none (no result: MmCpn inh, aSyn yeast inh)
COc1ccc(Oc2nc(-c3cccnc3)nc3ccccc23)cc1	none (no result: ClpP mod)
CCn1cc(C(=O)OCC(=O)N(C)C2CCS(=O)(=O)C2)c(=O)c2ccc(C)nc21 (stereo not drawn)	none
COc1ccc(S(=O)(=O)n2nc(C)c(S(=O)(=O)N3CCCCCC3)c2C)cc1C	none (no result: MmCpn inh, aSyn yeast inh)
Cc1ccc(CNC(=O)c2oc3ccc(S(=O)(=O)N4CCC5(CC4)OCCO5)cc3c2C)cc1	FUS suppressor 25.1µM
c1ccc(-n2ncc3c(NCC4CCCO4)ncnc32)cc1 (stereo not drawn)	ClpP mod inconclusive
COc1ccc(N=C2SC(CC(=O)Nc3ccccc3)C(=O)N2CCc2ccccn2)cc1 (stereo not drawn)	none (no result: FUS suppressor)
CCCCn1c(-c2ccco2)n[nH]c1=S	ClpP mod 22µM (no result: FUS suppressor)
CC1(C(=O)NCc2ccc(C(F)(F)F)cc2)CCN1Cc1ccc(-c2ccccc2)o1 (stereo not drawn)	FUS suppressor inconclusive, aSyn yeast inh 16µM (no result: MmCpn inh)
O=C(O)CCC(=O)c1ccc(C2CCCCCC2)cc1	TDP43 rescue 18µM (no result: MmCpn inh)
CC(C)Nc1ncnc2c1cnn2-c1ccccc1	TDP43 rescue inconclusive
COc1cc(NC(=O)c2ccc(-c3nc(COc4ccccc4)c(C)o3)cc2)cc(OC)c1	ClpP mod inconclusive (no result: MmCpn inh, aSyn yeast inh)
O=C(NCc1ccccc1Br)c1ccc2c(c1)OCCO2	TDP43 rescue 11µM
CC(C)Sc1nc(N)c2c3c(sc2n1)CN(C)CC3	ClpP mod 28µM
COc1ccc2c(c1)-c1nc(NC(=O)c3cccs3)sc1CC2	FUS suppressor inconclusive, TDP43 rescue 17.8µM
Cc1ccc(C(C)C)c(OCC(=O)Nn2c(=O)[nH]c3ccccc3c2=O)c1	none (no result: FUS suppressor)
CCOC(=O)c1[nH]c2ccccc2c1NC(=O)CN1CCCCC1	none
O=C(NC1CCCCN(Cc2cccc(F)c2)C1=O)c1ccc(-c2ccccc2)cc1 (stereo not drawn)	none (no result: Abeta rescue, ClpP mod, TDP43 rescue, MmCpn inh, aSyn yeast inh)
O=CC(=O)c1ccc(F)cc1	none (no result: FUS suppressor, Abeta rescue, TDP43 rescue, MmCpn inh)
COc1ccc(S(=O)(=O)N2CCCCCC2)cc1C(=O)NCc1ccco1	none (no result: ClpP mod)
Cc1ccc(OCC(=O)Nc2cccc(S(=O)(=O)NC3=NCCCCC3)c2)cc1C	ClpP mod 14µM (no result: FUS suppressor)
Cc1ccc(CNC(=O)c2c[nH]c3ccc(S(=O)(=O)N4CCOCC4)cc3c2=O)cc1	ClpP mod 28.2µM (no result: MmCpn inh, aSyn yeast inh)
Cc1ccc(S(=O)(=O)NCc2c(Cl)cccc2Oc2ccccc2)cc1	TDP43 rescue 20µM
Cn1c(=O)c2c(-c3ccccc3)n(-c3ccccc3O)cc2n(C)c1=O	ClpP mod 28.2µM
CCn1nnc(NC(=O)c2cccc(-c3cc4ccccc4oc3=O)c2)n1	ClpP mod 14µM
COc1ccccc1N1CCN(S(=O)(=O)c2ccc3c(c2)CCC(=O)N3)CC1	none (no result: Abeta rescue, ClpP mod, TDP43 rescue, MmCpn inh, aSyn yeast inh)
COc1cc(-n2c(C)nc3cc(C(=O)N4CCCC4)ccc32)cc(OC)c1OC	none (no result: Abeta rescue, ClpP mod, TDP43 rescue, MmCpn inh, aSyn yeast inh)
CCCN(Cc1ccccc1)C(=S)Nc1ccc(F)cc1	TDP43 rescue 17.8µM
Cc1ccc(S(=O)(=O)N2CCOCC2)cc1C(=O)Nc1nc(-c2cccnc2)cs1	none
CC1(C(=O)NS(=O)(=O)c2ccccc2Cl)CCN1C(=O)C1(c2ccc(Cl)cc2)CCC1 (stereo not drawn)	TDP43 rescue 13µM (no result: MmCpn inh)
CCOC(=O)c1cnc(-n2nc(C)cc2C)nc1NC	ClpP mod 32µM
CN(C)S(=O)(=O)Nc1ccccc1C(N)=O	ClpP mod 22µM

Source: PubChem BioAssay
